Test results published in PubChem BioAssay (NCI).
This is part of a sample that, as a whole, favours compounds with a hit. Of some 83,000 tested, about 20% had one in any assay.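 Plates (96-well) were seeded with cells, treated with compound at one concentration, and incubated for 48 hours before percent growth was determined.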 Values without a mark were called inactive. The source made the active and inactive calls. How the source made its calls: active means growth percent below 10; inactive means the rest.

Legend:
Assay in all cases: NCI-60 one-dose screen, 48 h (100 = growth as untreated, 0 = no growth, -100 = all killed)
DU-145 prostate = settings: 10 µM unless noted
K-562 leukemia = settings: 10 µM unless noted
MALME-3M melanoma = settings: 10 µM unless noted
MDA-MB-231 breast = settings: 10 µM unless noted
RXF 393 renal = settings: 10 µM unless noted
SF-268 CNS = settings: 10 µM unless noted
SF-295 CNS = settings: 10 µM unless noted
SF-539 CNS = settings: 10 µM unless noted
UACC-257 melanoma = settings: 10 µM
HT29 colon = settings: 10 µM unless noted
SNB-75 CNS = settings: 10 µM unless noted
SNB-19 CNS = settings: 10 µM unless noted
U251 CNS = settings: 10 µM unless noted
PC-3 prostate = settings: 10 µM unless noted
SK-MEL-5 melanoma = settings: 10 µM unless noted
UACC-62 melanoma = settings: 10 µM unless noted
LOX IMVI melanoma = settings: 10 µM unless noted
SK-MEL-28 melanoma = settings: 10 µM unless noted
M14 melanoma = settings: 10 µM unless noted
HCT-15 colon = settings: 10 µM unless noted

| Compound | growth (DU-145 prostate) | growth (K-562 leukemia) | growth (MALME-3M melanoma) | growth (MDA-MB-231 breast) | growth (RXF 393 renal) | growth (SF-268 CNS) | growth (SF-295 CNS) | growth (SF-539 CNS) | growth (UACC-257 melanoma) | growth (HT29 colon) | growth (SNB-75 CNS) | growth (SNB-19 CNS) | growth (U251 CNS) | growth (PC-3 prostate) | growth (SK-MEL-5 melanoma) | growth (UACC-62 melanoma) | growth (LOX IMVI melanoma) | growth (SK-MEL-28 melanoma) | growth (M14 melanoma) | growth (HCT-15 colon) |
| --- | --- | --- | --- | --- | --- | --- | --- | --- | --- | --- | --- | --- | --- | --- | --- | --- | --- | --- | --- | --- |
| Cn1c(SC(C(=O)Nc2ccc(F)cc2)c2ccccc2)nc2ccccc2c1=O (configuration not stated) | 112% | 103% | 88% | 99.4% | 117% | 106% | 98.2% | 96.1% | 95.6% | 107% | 91.3% | 98.9% | 103% | 95.8% | 104% | 95.2% | 102% | 114% |  |  |
| C/C=C/[C@@H]1C=C[C@@H]2C[C@H](C)CC[C@H]2[C@]1(C)/C(O)=C1/C(=O)[C@H](CO)N(C)C1=O | 56.5% | 46.5% | 79.5% | 80.1% | 64.9% | 54.8% | 43.3% | 58.5% |  | 61.9% | 75.5% | 43.2% | 47% | 45.7% | 52.4% | 46.9% | 53.5% | 63.2% | 62.2% | 39.4% |
| CC1=CC(=O)CC(C)(C)[C@@]1(O)/C=C/C(C)=C\C(=O)O | -21.8% (active) | 0.164% (active) | -57.5% (active) | -18% (active) | -64.2% (active) | -5.99% (active) | -38.7% (active) | -46.5% (active) |  | -36.9% (active) | -41.2% (active) | -9.04% (active) | -18.5% (active) | -7.5% (active) | -83% (active) | -56.9% (active) | -75.8% (active) | -34.6% (active) | -77.3% (active) | -23.1% (active) |
| CC(=O)NC(C)(C)C(=O)N[C@@H](C)C(=O)NC(C)(C)C(=O)N[C@@H](C)C(=O)NC(C)(C)C(=O)N[C@@H](C)C(=O)N[C@@H](CCC(N)=O)C(=O)NC(C)(C)C(=O)N[C@H](C(=O)NC(C)(C)C(=O)NCC(=O)N[C@@H](CC(C)C)C(=O)NC(C)(C)C(=O)N1CCC[C@H]1C(=O)N[C@H](C(=O)NC(C)(C)C(=O)NC(C)(C)C(=O)N[C@@H](CCC(N)=O)C(=O)N[C@@H](CCC(N)=O)C(=O)N[C@H](CO)CC1CCCCC1)C(C)C)C(C)C | 55.5% [5 µM] | 24.3% [5 µM] | -41.4% [5 µM] (active) | 55.3% [5 µM] | 55.8% [5 µM] | 46.9% [5 µM] | 23.9% [5 µM] | 29.3% [5 µM] |  | 14.1% [5 µM] | 19.7% [5 µM] | 43.8% [5 µM] | 38.5% [5 µM] | 29.8% [5 µM] | -33.6% [5 µM] (active) | 2.45% [5 µM] (active) | 27.1% [5 µM] | -17.1% [5 µM] (active) | 4.76% [5 µM] (active) |  |
| Cn1c2ccc(Br)cc2c2c3c(c4c5cc(F)ccc5oc4c21)C(=O)N(O)C3=O | 88.1% | 82.8% | -95.9% (active) | 85.3% |  | 70.7% | 89.9% | 83.5% | 104% | 101% | 70% | 74.3% | 79.8% | 68% | 90.3% | 80.2% | 61.9% | 112% | 89.4% | 89.2% |
| O=c1c2c(O)cccc2oc2c3c(cc(O)c12)O[C@H]1OC=C[C@@H]31 | 98% | 96.2% | 95.2% | 83.2% | 99.1% | 94.7% | 89.5% | 98.4% |  | 88.9% | 85.7% | 96.8% | 92.9% | 90.1% | 81.1% | 81% | 87.4% | 108% | 101% | 87.8% |
| COc1ccc2oc3c4[nH]c5ccccc5c4c4c(c3c2c1)C(=O)N(O)C4=O | 101% | 98.3% | 105% | 95.7% |  | 100% | 106% | 98% | 106% | 104% | 89.1% | 95.2% | 106% | 85.8% | 101% | 94.6% | 116% | 106% | 102% | 105% |
| CS(=O)(=O)c1nccc(-c2c(-c3ccc(F)c(OCCc4ccccc4)c3)nc3sccn23)n1 | -87.9% (active) |  | 119% | 89.4% | 99.1% | 98.7% | 97.2% | 93% | -16.4% (active) | 91.3% | 108% | 81.7% | 105% | 41.7% | 98% | 83.9% | 75.2% | 57.3% | 83.2% | 83.1% |
| COc1ccc(C2CC(c3ccc(Nc4nc(NCCO)nc(Nc5ccc(Cl)cc5)n4)cc3)=Nc3c(N)nc(N)nc3N2)cc1 (configuration not stated) | 73.1% | -10.1% (active) | 113% | 77.3% |  | 81.6% | 82% | 84.4% | 113% | 54.8% | 117% | 76.8% | 66.4% | 63.1% |  | 107% | 12.9% | 119% | 94.7% | 14.1% |
| O=C(Cn1cc(CN2C(=O)c3ccc([N+](=O)[O-])cc3C2=O)nn1)Nc1ccc(F)cc1Cl | 106% | 97.9% | 83.3% | 92.4% |  | 99.8% | 104% | 93.9% | 97.8% | 102% | 92.6% | 97.2% | 97.3% | 92.6% |  | 92.3% | 107% | 99.9% | 94.8% | 99.5% |
| C=CCn1c(SCC(=O)Nc2cccc(C(=O)/C=C/c3ccc(Cl)cc3)c2)nc2ccccc2c1=O | 95.1% |  | 95.6% | 81.3% | 87% | 87.3% | 94.7% | 85.9% | 102% | 84.8% | 72.2% | 86.9% | 90.7% | 89% | 99.1% | 72.2% | 77.9% | 93.3% | 87.8% | 81.5% |
| C=CCn1c(SCC(=O)Nc2cccc(C(=O)/C=C/c3ccc(C)cc3)c2)nc2ccccc2c1=O | 95.9% |  | 106% | 92.8% | 77.7% | 90.6% | 101% | 89.4% | 96.8% | 72.7% | 78.4% | 81.7% | 72% | 72.5% | 97.2% | 76.7% | 73.8% | 95.3% | 96.7% | 62% |
| Cc1ccccc1/C=C/c1nn2c(-c3ccoc3C)nnc2s1 | 103% |  | 106% | 104% | 96.2% | 101% | 94% | 103% | 110% | 97.7% | 111% | 90.8% | 97.6% | 99.4% | 98.4% | 88% | 101% | 94.9% | 99% | 97.9% |
| C/C(=C(/c1ccc(O)cc1)c1ccc(OCCN2CCCC2)cc1)c1ccc(Cl)cc1 | 65.1% |  | -39.9% (active) | 40.9% | 3.89% (active) | 60.9% | 67.8% | 0.146% (active) | -77.6% (active) | -52.3% (active) | 62.5% | 49.1% | 20.3% | 46.9% | 54.3% | -17.7% (active) | -19.2% (active) | -70% (active) | -64.7% (active) | -19.1% (active) |
